Source: PubChem BioAssay (NCI)
This is part of a sample that, as a whole, favours compounds with a hit. Of some 83,000 tested, about 20% had one in any assay.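 Activity criterion: percent growth below 10, measured after cells in 96-well plates were exposed to a single compound concentration for 48 hours.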 Unmarked numbers belong to inactive results. Calls of active or inactive are those of the source.

Test system: HL-60(TB) leukemia
Test: NCI-60 one-dose screen, 48 h (100 = growth as untreated, 0 = no growth, -100 = all killed)
Settings: 10 µM unless noted

Compound | growth
CC(C)=CCCC(C)C1=C(O)C(=O)C(C)=CC1=O (centres undefined) | -47.1% (active)
COc1ccc(-c2nnc(COc3ccc(Cl)cc3Cl)o2)cc1OC | 89.3%
COc1cc2nc(-c3ccc(C(F)(F)F)cc3)cc(OCCCN3CCOCC3)c2cc1OC | 32.5%
CC1=C([Se]CC(OC(=O)[C@@H](CO)NC(=O)OC(C)(C)C)C(=O)NC(C)(C)C)C(=O)c2ccccc2C1=O (some centres undefined) | -36.2% (active)
NC(CO)(CO)c1ccccc1 | 119%
CN(C)CCOC(=O)Nc1ccccc1Cl | 112%
CC/C=C\C/C=C\C[C@H](O)C/C=C1/C(=O)C=C[C@@H]1C/C=C\CCCC(=O)OC | -19.5% (active)
O=C(CSc1nnc(-c2ccc(Cl)cc2)o1)c1ccccc1 | 90.9%
CCOCCOCCOCCOCCOCCOCCOCCOCCOCCO (tested in a mixture with another compound) | -54.9% (active)
Oc1ccc(-c2nc3ccc4[nH]ncc4c3c3c2CCCC3)c2cccnc12 | -8.83% (active)
CCCCCCCC/C=C\CCCCCCCC(=O)OCCCCCC | 93.6%
CC(CCC(=O)O)[C@H]1CCC2C3C(=O)C[C@@H]4CC(=O)CC[C@]4(C)C3CC(=O)[C@@]21C (some centres undefined) | 106%
CN1CCN(Cc2ccc(C(=O)Nc3cncc(C#Cc4cnc5cccnn45)c3)cc2C(F)(F)F)CC1 | 1.37% (active)
Cc1cc(C#Cc2ccccc2)ccc1-n1c(/C=C/c2cc(O)ccc2O)nc2ccccc2c1=O | -11.9% (active)
CC1=NN(c2ccccc2Cl)C(=O)/C1=C\c1cn(S(=O)(=O)c2ccc(C)cc2)c2ccccc12 | 114%
CCOC(=O)c1c(-c2ccc(OC)cc2)c(C#N)c2c(C#N)c(N)nn2c1N | -40.4% (active)
COCn1c(C(=O)OC)cc2oc(/C=C3/SC(=S)N(N)C3=O)cc21 | 76.9%
O=c1[nH]c(=O)c2[nH]c(=O)[nH]c2[nH]1 | 100%
COc1ccc(C2=NN(C(=O)c3cc(-c4ccc(C)cc4)nc4ccccc34)C(c3cc(-c4ccccc4)nn3-c3ccccc3)C2)cc1 (centres undefined) | 90.6%
CCOC(=O)CNC | 97.3%
O=C(Nc1ccc(CN2CCOCC2)c(C(F)(F)F)c1)c1nc2ccc3[nH]ncc3c2c2c1CCCC2 | 98.1%

Compound | growth
FC(F)(F)c1ccccc1-c1cn2c(ccc3ccccc32)n1 | 48.1%
Clc1cccc(-c2nc(-c3cccs3)no2)c1 | 98.4%
Cc1nc2sc(C(=O)Nc3ccccc3Cl)c(N)c2cc1C(C)O (centres undefined) | 58.8%
COC(=O)c1c(C)nc(C)c2c1C(=O)C(Br)=C(NCCCCO)C2=O | 24.1%
O=C(O)c1cccc2cccc(-c3c4ccc(=O)c(O)c-4oc4c(O)c(O)ccc34)c12 | 67.6%
C=CC(=O)Nc1cccc(Oc2nccc(Nc3nnc(-c4ccc(Br)cc4)s3)n2)c1 | 121%
CN1CCN(Cc2ccc(NC(=O)c3cncc(C#Cc4c(N)ncc5ccc(F)cc45)c3)cc2C(F)(F)F)CC1 | 17.4%
COc1cc(CNS(=O)(=O)c2ccc(C)cc2)ccc1OCc1cn(-c2ccccc2)nn1 | 85.2%
O=C1c2c[n+](Cc3ccccc3)ccc2-c2nc3ccccc3c3ccnc1c23 | -29.6% (active)
NNCCc1ccc(NC(=O)CCCc2ccc(/C=C/C(=O)NO)cc2)cc1 | 18.3%
Nc1ccc(C2=NN(C(=O)c3cc(-c4ccc(Cl)cc4)nc4ccccc34)C(c3ccccc3)C2)cc1 (centres undefined) | -6.07% (active)
c1ccc2c(c1)CN(CCCN1CCOCC1)C2 | 105%
CC(=O)OCCCCCNc1ccccc1 | 76.3%
COc1cc(C2CC(c3cccc(Nc4ccncc4)c3)=Nc3c(N)ncnc3N2)cc(OC)c1OC (centres undefined) | 83.7%
COC(=O)c1nc(-c2ccccc2)oc1S(=O)(=O)N(C)CCO | -24.6% (active)
C/C(CCC(=O)O)=N/Nc1ccc([N+](=O)[O-])cc1 | 31.9%
CSc1nc2c(c(=O)[nH]1)C1(C(=O)Nc3ccccc31)c1c(nc(SC)[nH]c1=O)N2 | 107%
O=C(/C=C/c1ccc2c(c1)OCO2)c1c(O)c2ccccc2oc1=O | 77.8%
OC(COc1cccc2ccccc12)CN1CCN(c2ccccc2Cl)CC1 (centres undefined) | 103%
O=C(/C=C/c1cccc(O)c1)c1cccc(-n2cc(-c3ccc(Cl)cc3)[nH]c2=O)c1 | -6.19% (active)
CC(=O)Nc1ccc(C(=O)COc2cccc(/C=C3\CCc4ccccc4C3=O)c2)cc1 | 89.2%

Compound | growth
CCN1C(=O)N(CC)C2C1NN=c1s/c(=C3\C(=O)Nc4ccccc43)c(=O)n12 (centres undefined) | -25% (active)
COC(=O)[C@@H]1CCCN1C(=O)[C@H]1CCCN1C(=O)[C@@H](Cc1c[nH]c2ccccc12)NC(=S)Nc1cc(C(F)(F)F)cc(C(F)(F)F)c1 | 12.2%
COc1cc(C2=NN(C(C)=O)C(c3ccc(N(C)C)cc3)C2)cc(OC)c1OC (centres undefined) | 89.6%
COc1ccc(-c2nnc(NC(=O)CN3CCN(c4cc5c(cc4F)c(=O)c(C(=O)O)cn5C4CC4)CC3)s2)cc1OC | 111%
CC1=C(C(=O)OCc2ccccc2)C(c2ccc3c(c2)OCO3)n2c(nc3ccccc32)N1 (centres undefined) | -14.7% (active)
COc1cc2c(cc1OCCCN1CCN(CCCOc3cc4c(cc3OC)C(=O)N3CCC[C@H]3C=N4)CC1)C=CC(C)(C)O2 | 10.2%
CCOC(=O)C(C)C(C)(O)c1ccccc1 (centres undefined) | 99.2%
C=C1C(=O)O[C@H]2[C@H]1CC/C(COC(=O)NCc1ccc(Cn3c(=O)sn(CCCC)c3=O)cc1)=C\CC[C@@]1(C)O[C@@H]21 | -33.2% (active)
COc1ccc(/C=N/OCC(O)CN2CCC(O)CC2)cc1OC1CCCC1 (centres undefined) | 100%
CC1OC(C(=O)N2CCN(CCO)CC2)CC1COC1CCCCC1 (centres undefined) | 98.3% [50 µM]
CN(C)CCCNC(=O)C(c1ccccc1)c1ccccc1 | 106%
CN1CCN(Cc2ccc(NC(=O)c3cncc(C#Cc4cncc5[nH]ncc45)c3)cc2C(F)(F)F)CC1 | -28.9% (active)
O=C(COc1ccc(-c2nc3cc(Cl)c(Cl)cc3[nH]2)cc1)N=Nc1c(O)[nH]c2ccc(Cl)cc12 | 55.5%
c1cc(OCCN2CCCCCC2)ccc1CNc1ccc2nc(CCC3CCCCC3)[nH]c2c1 | 22.9%
COc1ccc2c(c1)c(-c1nonc1-c1cn(C)c3ccc(OC)cc13)cn2C | -1.01% (active)
COc1ccc(-c2cc(/C=C/C(=O)c3ccc(OC)c(OC)c3)[nH]n2)cc1 | -43.7% (active)
Cc1ccc(-c2nc3ccccc3c(=O)n2/N=C/c2cccc3ccccc23)cc1 | 85.1%
COc1cccc2c1c1nc3cc(C)c(C)cc3nc1n2CCN(C)C | 15.3%
COc1cccc2nc3n(c12)C(c1c(F)cccc1F)SC3 (centres undefined) | 70.3%
O=C(/C=C/c1cc(CN2CCOCC2)c(O)c2ncccc12)c1cc(CN2CCOCC2)c(O)c2ncccc12 | 22%
C#C[C@]1(O)CC[C@H]2[C@@H]3CC=C4c5sc(N=C(N)N)nc5CC[C@]4(C)[C@H]3CC[C@@]21C | -44.8% (active)

Compound | growth
COc1cc(-c2cc(C(=O)Nc3nc4ccccc4s3)nc3cc(-c4ccccc4)nn23)cc(OC)c1OC | 48.3%
COc1ccc(-c2nc(-c3nc4ccc(OC)cc4[nH]3)cc3c2[nH]c2ccccc23)cc1 | 34.7%
c1ccc2oc(-c3cnc4nonc4n3)cc2c1 | 90.9%
O=C(N/N=C/c1ccc(O)c(O)c1)c1sc2ccccc2c1Cl | 4.17% (active)
COc1ccc(F)c(F)c1C(=O)c1cnc(NC2CCN(S(C)(=O)=O)CC2)nc1N | -32.2% (active)
Cc1ccc(O)c(N2C(=NCc3ccco3)NS(=O)(=O)c3cnccc32)c1 | 114%
C(=C\c1nccc2c1[nH]c1ccccc12)/c1ccccc1 | 55.5%
COc1ccc(-c2cn3c(ccc4ccccc43)n2)cc1 | 109%
NC(=O)c1ccccc1OCC(O)CO (centres undefined) | 108%
CCC/C(=N/NC(N)=O)c1ccco1 | 76.8%
C=C(C)[C@@H]1C/C=C(\COC(=O)[C@H](OC(C)=O)C(NC(=O)c2ccccc2)c2ccccc2)CC[C@H]2O[C@]2(C)CC/C=C(\C)CC1 (some centres undefined) | 29.9% [5 µM]
Cc1ccc(CS/C(=C\c2ccc([N+](=O)[O-])cc2)C(=O)c2ccc(F)cc2)cc1 | 30.4%
O=C(NCCCl)Nc1nccnc1OCc1ccc(F)cc1 | -18.9% (active)
O=C(NCCc1c[nH]c2ccccc12)C1Cc2ccccc2CN1C(=O)c1ccco1 (centres undefined) | 82.8%
CCN(CC)CCCCCCCNc1cc(OC)cc2c(C)ccnc12 | 56.2%
CC(=O)Oc1ccccc1C(=O)/C=C/c1cccc([N+](=O)[O-])c1 | 17.3%
N=C1N=C(N)CS1 | 112%
CNC(=O)c1cc(Oc2ccc3nc(NC(=O)Nc4cc(C(F)(F)F)cc(C(F)(F)F)c4)sc3c2)ccn1 | -39.8% (active)
COc1cc(-c2nn(-c3cccc(NC(=O)Nc4cc(C(F)(F)F)cc(C(F)(F)F)c4)c3)cc2-c2ccncc2)ccc1Cl | -20.2% (active)
CSC(=S)N/N=C(\C)c1ccccn1 | -12.1% (active)
CC1Cc2ccc(OCCN(C)C)cc2C1=O (centres undefined) | 111%
